From PubChem
IL-1B inflam inh = blocks inflammasome-driven IL-1 beta release. THP-1 LPS/ATP IL-1B secretion, AlphaLISA, 16 h; active compounds read low. activity change, % at 57.5 µM. 4.7% of 360,000 active. AID 743279; in the data active means activity change below about -50%; inconclusive means mostly about -30% to -49%
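THP-1 cells pretreated 1 hr with compounds (up to 57.5 uM final), then stimulated with LPS (250 ng/mL final) plus ATP (1.25 mM final); secreted IL-1B measured by AlphaLISA after 16 hr, decreased signal indicating inhibition.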
MCF10A rereplic = inducers of DNA re-replication in MCF 10A breast cells | MCF 10A DNA re-replication, Hoechst nuclear intensity, 48 h | Potency, µM (top dose mostly 46.1 µM), actives largely listed as activators | 2.9% of 350,000 active; further: nearly all actives have a fitted effect of over 50% in size
RORgamma inh = blocks mouse ROR gamma transcriptional activity. AID 2551. Drosophila S2 Gal4-RORgamma UAS-luciferase reporter, 20 h. Potency, µM (series often up to 53.6 µM), most hits filed as inhibitors. P51450. 5.4% of 310,000 active; further: nearly all actives have a fitted effect of over 60% in size
Target sequence (P51450 whole entry, looked up, the tested form may be a part): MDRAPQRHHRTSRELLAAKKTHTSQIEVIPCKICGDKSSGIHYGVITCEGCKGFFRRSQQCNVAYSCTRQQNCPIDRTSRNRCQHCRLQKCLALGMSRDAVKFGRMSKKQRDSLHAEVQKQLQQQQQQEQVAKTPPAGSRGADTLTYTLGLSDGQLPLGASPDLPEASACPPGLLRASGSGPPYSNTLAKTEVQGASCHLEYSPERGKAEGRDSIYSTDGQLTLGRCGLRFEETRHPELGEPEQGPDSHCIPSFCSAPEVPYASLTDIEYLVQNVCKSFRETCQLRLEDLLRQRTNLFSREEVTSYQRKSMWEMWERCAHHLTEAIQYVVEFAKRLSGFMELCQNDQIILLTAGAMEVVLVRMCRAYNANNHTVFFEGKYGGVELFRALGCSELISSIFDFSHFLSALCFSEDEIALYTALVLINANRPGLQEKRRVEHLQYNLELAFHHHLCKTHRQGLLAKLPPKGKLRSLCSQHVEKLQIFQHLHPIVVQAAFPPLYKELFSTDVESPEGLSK
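Using a luciferase readout, inhibitors were identified by reduced reporter activity in Drosophila cells coexpressing a copper-inducible Gal4–ROR gamma fusion and UAS-driven Photinus luciferase, incubated 20 hr after 700 uM copper sulfate.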
SW480 rerep = induces DNA re-replication in SW480 colon adenocarcinoma cells; SW480 DNA re-replication, Hoechst DNA content imaging, 48 h; Potency, µM (top dose mostly 46.1 µM), hits mostly activators; 1.8% of 340,000 active; AID 624297; further: nearly all actives have a fitted effect of over 55% in size
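Hoechst fluorescence of nuclei (405 nm excitation, 500-530 nm emission) measured by plate-scanning imager after 48 hr compound exposure at 37 C; re-replication scored as increased number of nuclei with elevated intensity.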
VP16 counter = Gal4-VP16 reporter inhibition counter-screen | AID 2546 | Potency, µM (highest dose often 53.6 µM), most hits filed as inhibitors | Drosophila S2 Gal4-VP16 UAS-luciferase, luminescence, 20 h | 3.5% of 310,000 active;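 further: Gal4-VP16 expression switched on by copper sulfate through the metallothionein promoter; nearly all actives have a fitted effect of over 50% in size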
Hits are given with their value; - = inactive; ? = inconclusive; . = no result given; [ ] = another dose, or the depositor's remark. An excerpt weighted towards active compounds, which were near 11% of everything screened. Unless noted, the call rests on the fitted dose curve; in most records, active means well fitted curve in the direction sought with a large enough effect; inconclusive means small, poorly fitted or top-dose-only effect, or another doubt; inactive means no such curve, though single readings can be large; an effect the other way counts as inactive or inconclusive.

SMILES | IL-1B inflam inh | MCF10A rereplic | RORgamma inh | SW480 rerep | VP16 counter
COC(=O)c1ccc(C(NC(=O)OCc2ccccc2)/C(F)=C/[C@@H](C)C(=O)NCCc2c[nH]c3ccc(OC)cc23)cc1 (some centres not stated) | . | . | ? | . | -
Cc1ccc(Cc2c(C3CCCCC3)nc3ccc(Br)cn23)cc1 | - | . | . | . | .
Cc1ccc(NCc2nc3ccccc3n2C)c(C)c1 | - | ? | 13µM | - | 10µM
CCc1ccc(CN(C)CC(O)COc2cccc3ccccc23)cc1 (configuration not stated) | -99 | ? | - | ? | -
COc1ccccc1C/C(N)=N/OC(=O)c1cccc([N+](=O)[O-])c1C | - | - | - | - | 13µM
CCOC(=O)c1cn2nc(SCc3ccccc3)nc2nc1C | - | - | ? | - | -
CCn1cc(CCCC(=O)NCc2cccc(OC)c2)c2ccccc21 | ? | - | - | - | -
Cc1ccc(CSc2nc3ccccc3cc2C=O)cc1 | - | 21µM | - | 2.6µM | -
CCCCNC(=O)c1cn(CC(C)C)c(=O)c2c1c1ccccc1n2C | - | - | - | - | -
COc1ccc(-n2cc(CNCCc3nc(C)cc(C)n3)c(-c3ccccc3Cl)n2)cc1 | ? | ? | - | - | ?
Cc1ccc(CCC(=O)Nc2ccc(Br)cc2)o1 | ? | ? | - | 14.6µM | -
Cn1c(C(=O)NCCCN2CCN(c3ccccc3F)CC2)cc2c(=O)[nH]c3ccccc3c21 | - | 23.1µM | - | - | -
CCn1c(=O)c(C(=O)NCc2ccc(OC)cc2)c(O)c2ccccc21 | - | - | - | - | ?
COc1ccccc1NS(=O)(=O)c1ccc(C(=O)N2CCCC(C(F)(F)F)C2)cc1 (configuration not stated) | - | - | . | - | .
CCOc1ccc(/C=N/NC(=O)c2ccc(O)cc2)cc1CN1CC2CC(C1)c1cccc(=O)n1C2 (configuration not stated) | - | - | . | - | .
Cc1cnc(NC(=O)C2COc3ccccc3O2)s1 (configuration not stated) | - | - | 7.1µM | -[9.22 µM] | 8.9µM
N=c1n(CCN2CCCC2)c2ccccc2n1CC(O)c1ccco1 (configuration not stated) | - | - | - | - | -
S=C(NCCc1ccccc1)Nc1nccs1 | - | - | . | - | .
CS(=O)(=O)c1ccc(C(=O)Nc2nc(-c3ccco3)c(-c3ccco3)s2)cc1 | ? | ? | . | - | .
c1ccc2c(NCC3CCCO3)nc(N3CCOCC3)nc2c1 (configuration not stated) | - | - | - | - | -
COc1ccc(-n2ncc3c(NC(C)C)ncnc32)cc1 | - | - | 11µM | - | ?
O=c1c2c(nc3cc(-c4ccccc4)[nH]n13)CCC2 | - | - | - | - | -
CC(C)c1ccc(/C=C/C(=O)Nc2ccc(CN3CCOCC3)cc2)cc1 | -94 | 13µM | ? | ? | ?
CCc1n[nH]c(=S)n1/N=C/c1ccc(N(C)c2ccccc2)cc1 | - | ? | 4.5µM | - | ?
O=C(C1=C[C@@H](c2ccc(C(F)(F)F)cc2)C[C@@H](OCCCCO)O1)N1CCN(Cc2ccccc2)CC1 | - | ? | - | ? | -
SMILES | IL-1B inflam inh | MCF10A rereplic | RORgamma inh | SW480 rerep | VP16 counter
Cc1cccc(C(=O)NNC(=O)C23CC4CC(CC(C4)C2)C3)c1O | - | - | 6.3µM | ? | ?
CCN(CC)c1nc(=S)nc(NC(C)(C)C)[nH]1 | - | - | 1.3µM | - | 3.2µM
C/C(=N\NC(=O)c1ccc(Cl)cc1)c1ccccn1 | -92.4 | 3.66µM | 0.0282µM | ? | ?
CCOC(=O)c1ccccc1NC(=O)Cn1c(-c2nonc2N)nc2ccccc21 | - | 0.46µM | ? | 0.92µM | ?
NC(=O)NC(=O)COC(=O)c1ccc(Cl)c(S(=O)(=O)N(Cc2ccccc2)c2ccc(Cl)cc2)c1 | - | 21µM | - | - | ?
CCc1cc(=O)oc2cc(O[C@@H]3O[C@H](CO)[C@@H](O)[C@H](O)[C@H]3O)c(Cl)cc12 | - | - | - | 18µM | -
O=[N+]([O-])c1cccnc1N1CCC(c2cc(-c3ccc(Cl)cc3Cl)n[nH]2)CC1 | - | ? | - | ? | ?
CC(C)CC(NS(=O)(=O)c1ccccc1)C(=O)O (configuration not stated) | - | -[0.0737 µM] | - | - | -
